# Assay results reported in the supplement of paper PMC8728848.
# The full list was thinned out, with the strongest signals kept by preference.
# B1: CD23 (Homo sapiens) (protein)
# chain: MELQVSSGFVCNTCPEKWINFQRKCYYFGKGTKQWVHARYACDDMEGQLVSIHSPEEQDFLTKRASHTGSWIGLRNLDLKGEFIWVDGSHVDYSNWAPGEPTSRSQSEDCVMMRGSGRWNDAFCDRKLGAWVCDRLATCTPPASEGSAESMGPDSRPDPDGRLPTPSAPLHS
# Tests used:
# Assay in all cases: glycan array binding signal (z-score within array); higher = stronger binding
# Conditions in all cases: glycan notation: IUPAC condensed, linker removed; mutation: H213R,G256S
# [1] = molecular target: Fuc(a1-2)Gal
# Procedure, shortened: (§1)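 The Consortium for Functional Glycomics database supplied 3228 glycan arrays, of which those lacking an available protein sequence were dropped. The binding signal, a within-array Z-score, was averaged across arrays of the same protein sequence and across linkers. Negative scores can be read as non-binding.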
# [2] = molecular target: Fuc(a1-2)Gal(b1-3)GalNAc
# Procedure, shortened: as §1
# [3] = molecular target: Fuc(a1-2)Gal(b1-4)Glc6S
# Procedure, shortened: as §1
# [4] = molecular target: Fuc(a1-2)Gal(b1-4)[Fuc(a1-3)]GlcNAc(b1-3)Gal(b1-4)[Fuc(a1-3)]GlcNAc(b1-3)Gal(b1-4)[Fuc(a1-3)]GlcNAc
# Procedure, shortened: as §1
# [5] = molecular target: Fuc(a1-2)[GalNAc(a1-3)]Gal(b1-4)[Fuc(a1-3)]GlcNAc
# Procedure, shortened: as §1
# [6] = molecular target: Fuc(a1-3)GlcNAc
# Procedure, shortened: as §1
# [7] = molecular target: Fuc(a1-3)[Gal(b1-4)]GlcNAc(b1-4)Gal(b1-4)[Fuc(a1-3)]GlcNAc
# Procedure, shortened: as §1
# [8] = molecular target: Gal(a1-4)Gal(b1-4)Glc
# Procedure, shortened: as §1
# [9] = molecular target: Gal(a1-4)GlcNAc
# Procedure, shortened: as §1
# [10] = molecular target: Gal3S(b1-3)GalNAc
# Procedure, shortened: as §1
# [11] = molecular target: Gal3S(b1-4)[Fuc(a1-3)]Glc
# Procedure, shortened: as §1
# [12] = molecular target: Gal3S6S(b1-4)GlcNAc6S
# Procedure, shortened: as §1
# [13] = molecular target: Gal6S(b1-4)Glc6S
# Procedure, shortened: as §1
# [14] = molecular target: Glc(b1-6)Glc
# Procedure, shortened: as §1
# [15] = molecular target: Kdn(a2-3)Gal(b1-4)GlcNAc
# Procedure, shortened: as §1
# [16] = molecular target: Man(a1-2)Man(a1-3)[Man(a1-2)Man(a1-6)]Man(a1-6)[Man(a1-2)Man(a1-2)Man(a1-3)]Man(b1-4)GlcNAc(b1-4)GlcNAc
# Procedure, shortened: as §1
# [17] = molecular target: Neu5Ac(a2-3)Gal(b1-3)GalNAc
# Procedure, shortened: as §1
# [18] = molecular target: Neu5Ac(a2-3)Gal(b1-3)[Neu5Ac(a2-3)Gal(b1-4)]GlcNAc
# Procedure, shortened: as §1
# [19] = molecular target: Neu5Ac(a2-3)Gal(b1-4)[Fuc(a1-3)]GlcNAc(b1-3)Gal(b1-4)GlcNAc
# Procedure, shortened: as §1
# [20] = molecular target: Neu5Ac(a2-6)Gal(b1-4)GlcNAc6S
# Procedure, shortened: as §1
# [21] = molecular target: Neu5Gc(a2-3)Gal(b1-4)GlcNAc
# Procedure, shortened: as §1
binder,measurement,setting,value
B1,glycan array binding signal (z-score),[1],0.42
same,glycan array binding signal (z-score),[2],0.764
same,glycan array binding signal (z-score),[3],0.623
same,glycan array binding signal (z-score),[4],1.02
same,glycan array binding signal (z-score),[5],-0.361
same,glycan array binding signal (z-score),[6],-0.166
same,glycan array binding signal (z-score),[7],0.007
same,glycan array binding signal (z-score),[8],-0.15
same,glycan array binding signal (z-score),[9],0.434
same,glycan array binding signal (z-score),[10],-0.308
same,glycan array binding signal (z-score),[11],-0.106
same,glycan array binding signal (z-score),[12],1.06
same,glycan array binding signal (z-score),[13],0.798
same,glycan array binding signal (z-score),[14],-0.561
same,glycan array binding signal (z-score),[15],-0.386
same,glycan array binding signal (z-score),[16],0.376
same,glycan array binding signal (z-score),[17],-0.283
same,glycan array binding signal (z-score),[18],-0.301
same,glycan array binding signal (z-score),[19],0.869
same,glycan array binding signal (z-score),[20],-0.002
same,glycan array binding signal (z-score),[21],0.062
